In PubChem BioAssay (Tox21):
Values without a mark were called inactive. Calls of active or inactive are those of the source. The call rests on the fitted dose curve.

Target: Thyrotropin-releasing hormone receptor (Homo sapiens) (UniProt P34981)
Experiment: qHTS assay to identify small molecule agonists of the thyrotropin-releasing hormone receptor (TRHR) signaling pathway (AID 1346891);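 on activation: HEK293 cells expressing TRHR with calcium dye readout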
Conditions: TRHR-HEK293 calcium fluorescence, agonist mode; series mostly up to 57.6 µM; activation: at the top concentration
Text: National Center for Advancing Translational Sciences [NCATS] NIH Chemical Genomics Center [NCGC] U.S. Environmental Protection Agency [EPA] National Institutes of Environmental Health Sciences [NIEHS] National Toxicology Program [NTP] Assay overview: Thyrotropin-releasing hormone (TRH) receptor (TRHR) is a G-protein-coupled receptor which binds the tripeptide thyrotropin releasing hormone. TRHR is found in the brain and, when bound by TRH, acts (through phospholipase C) to increase intracellular inositol trisphosphate. It plays a crucial role in the anterior pituitary where it controls the synthesis and secretion of thyroid stimulating hormone and prolactin. The TRHR-Hek293 assay is a cell-based assay, and it has the potential to screen G protein-coupled receptors. A compound/drug can either activate (agonist) or suppress (antagonist) GPCRs that can be monitored by levels of intracellular calcium. Using this assay, the Tox21 10K compound library was screened to identify potential TRHR agonists.
Assay Protocol Summary: The TRHR-Hek293 cells were dispensed at 1500cells/4uL/well in 1536-well black-clear bottom plates using a Multidrop dispenser. After the assay plates were incubated at a 37 C/5% CO2 incubator for 18 hours, 4 uL of Dye-Loading Solution was added to each well. The plates were incubated at 37 C for 2 hours. For agonist mode, 23 nL of compounds dissolved in DMSO, positive controls or DMSO only was transferred to the assay plate by a pin tool. The fluorescence intensity in the plates was measured using FDSS 7000EX kinetic plate reader for 3 min at 1 sec intervals. Each test compound was measured at 15 concentrations and in triplicates.
On the % scale 0 is the no-effect control and ±100 the full control effect; potency means the concentration at half of the fitted maximal effect.

Sequence of Thyrotropin-releasing hormone receptor (Homo sapiens) (P34981 whole entry, looked up): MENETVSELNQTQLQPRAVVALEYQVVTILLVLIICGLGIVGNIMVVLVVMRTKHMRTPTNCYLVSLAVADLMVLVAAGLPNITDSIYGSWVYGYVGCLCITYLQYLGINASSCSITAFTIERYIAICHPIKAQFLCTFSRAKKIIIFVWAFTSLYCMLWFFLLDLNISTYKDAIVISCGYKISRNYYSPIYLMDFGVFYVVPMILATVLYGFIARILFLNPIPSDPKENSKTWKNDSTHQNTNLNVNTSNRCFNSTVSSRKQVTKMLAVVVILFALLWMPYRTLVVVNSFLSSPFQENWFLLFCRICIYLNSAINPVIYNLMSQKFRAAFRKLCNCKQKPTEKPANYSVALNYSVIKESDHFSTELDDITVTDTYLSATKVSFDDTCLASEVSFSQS

Compound	activation	Potency
C[C@@H](NCCCc1cccc(C(F)(F)F)c1)c1cccc2ccccc12	22.2% [at 26.5 µM]	
CCCC(C)c1ccccc1O (stereo not given)	0.114%	
CC1=C(/C=C/C(C)=C/C=C/C(C)=C/C=O)C(C)(C)CCC1	3.37%	
O=C1c2c(O)ccc(Nc3ccc(CCO)cc3)c2C(=O)c2c([N+](=O)[O-])ccc(O)c21	-0.0849%	
CSc1cnc(C)cn1	0.151% [at 150 µM]	
CCCCCCCCCCC=O	0.0932%	
COc1ccc(CN2CCN(C(c3ccc(F)cc3)c3ccc(F)cc3)CC2)c(OC)c1OC	-0.0975% [at 26.5 µM]	
CCOC(=O)O[C@]1(C(=O)OCCl)CC[C@H]2[C@@H]3CCC4=CC(=O)C=C[C@]4(C)[C@H]3[C@@H](O)C[C@@]21C	-0.0292% [at 26.5 µM]	
Cn1cc(C(=O)[C@@H]2CCc3nc[nH]c3C2)c2ccccc21	0.227% [at 26.5 µM]	
CCCCc1oc2ccc(NS(C)(=O)=O)cc2c1C(=O)c1ccc(OCCCN(CCCC)CCCC)cc1	-0.255% [at 26.5 µM]	
CC(C)OC(=O)c1cc2c(OCC(O)CNC(C)(C)C)cccc2[nH]1 (stereo not given)	-0.192% [at 26.5 µM]	
CCC(N)(CO)CO	0.0097%	
CC(C)(C)C(=O)OCOC(=O)C1N2C(=O)CC2S(=O)(=O)C1(C)C (stereo not given)	0.165% [at 26.5 µM]	
ON=C1CCCC1	0.0335%	
CN(C)[C@@H]1C(=O)C(C(N)=O)=C(O)[C@@]2(O)C(=O)C3=C(O)c4c(O)cccc4C[C@H]3C[C@@H]12	-0.389% [at 26.5 µM]	
CN(C)C(=O)C1(N2CCCCC2)CCN(CC[C@@]2(c3ccc(Cl)c(Cl)c3)CN(C(=O)c3ccccc3)CCO2)CC1	7.97%	
Nc1nc2ccccc2n1Cc1ccc(F)cc1	0.459% [at 26.5 µM]	
Nc1cc(C(F)(F)F)ccc1S	0.6% [at 26.5 µM]	
OCCN(CCO)c1nc(N2CCCCC2)c2nc(N(CCO)CCO)nc(N3CCCCC3)c2n1		12 µM (active)
CCN(CC)CCCC(C)Nc1c2ccc(Cl)cc2nc2ccc(OC)cc12 (stereo not given)	16.1% [at 26.5 µM]	

Compound	activation	Potency
N=C1C=CC(=C(c2ccc(N)cc2)c2ccc(N)cc2)C=C1	1.22%	
CCN1/C(=C/C=C/c2sc3ccccc3[n+]2CC)Sc2ccccc21	-0.259% [at 11.8 µM]	
Cc1cc(O)c(Cl)c(C)c1Cl	-0.379%	
C[n+]1cc2c3c(ccc2c2ccc4cc5c(cc4c21)OCO5)OCO3	2.25% [at 11.8 µM]	
Nc1ccc(N)c2ccccc12	3.03%	
C=CC(=O)OCC(CO)(COC(=O)C=C)COC(=O)C=C		inactive
CC/C(=C(\c1ccc(O)cc1)c1ccc(OCCN(C)C)cc1)c1ccccc1	17.5%	
c1ccc(CSCc2ccccc2)cc1	0.276%	
CCCCCCCCn1sc(Cl)c(Cl)c1=O	6%	
CCCC/C=C/CCCCO	0.669%	
CCCCCCCCS(=O)C(C)Cc1ccc2c(c1)OCO2 (stereo not given)	4.43%	
CCN(C(=O)N(CC)c1ccccc1)c1ccccc1	0.217%	
CCCCCCCCCCCCCCCC(=O)OC[C@H](O)[C@H]1OC(=O)C(O)=C1O	0.0981%	
CC[C@@]1(O)C(=O)OCc2c1cc1n(c2=O)Cc2c-1nc1ccccc1c2/C=N/OC(C)(C)C	-0.584% [at 26.5 µM]	
CNCc1cc(F)ccc1Oc1ccc(Cl)c(Cl)c1		34.7 µM (active)
CCc1cc(Cc2cc(CC)c(N)c(CC)c2)cc(CC)c1N	-0.347%	
CCCCCCCC[N+](CCCCCCCC)(CCCCCCCC)CCCCCCCC	0.444%	
CCC(CN)=C(c1ccccc1)c1ccccc1	8.59% [at 26.5 µM]	
CCN(Cc1cccnc1)C(=O)c1cccc(Cl)c1[C@]1(C)C(=O)N(Cc2ccc(OC)cc2OC)c2ccc(Cl)cc21	0.0862%	
CCCCCCCCCCCCCCCS(=O)(=O)Oc1ccccc1	0.165% [at 26.5 µM]	
